Assay results: PubChem BioAssay AID1345085 (National Center for Advancing Translational Sciences (NCATS), 2018)
Records with an inconclusive call do not appear. A number with no mark means an inactive call. Calls of active or inactive are those of the source. The call rests on the fitted dose curve; in most records, active means well fitted cell-killing curve with a large enough effect; inconclusive means small, poorly fitted or top-dose-only effect, or effect the other way; inactive means no such curve, though single readings can be large or run the other way. *1 amine or outer side, *2 acyl side, *3 side chain or, on linkers, in order; H or OH if unused. Where a SMILES comes first, the peptide text is derived from it. Bridges are numbered along the chain shown (N, C = ends). Roman numbers before positions name the chains, in order. [ ]: non-standard residue; d: D form. Actinocin(9to1) = Cc1c2oc3c(C)ccc(C(=O)[*:1])c3nc-2c(C(=O)[*:2])c(N)c1=O; NMeV = CN[C@H](C(=O)O)C(C)C; Sar = CNCC(=O)O

These molecules were tested on Jar (assay: Confirmatory qHTS for gynecologic anti-cancer compounds from libraries of approved drugs and bioactive compounds). Details: gynecologic cancer cell panel viability, ATPlite luminescence, 48 h; series mostly up to 57.6 µM; activity change, negative = viability loss: at the top concentration.
Summary of the method: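 Seeding 1,000 cells per well preceded overnight (16 h) attachment, after which 48 h drug treatment across 57.5 uM–0.977 nM (11 points) was applied. Remaining cellular ATP, detected by ATPlite luminescence, defined IC50.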
Further: nearly all actives have a fitted effect of over 55% in size.
On the % scale 0 is the no-effect control and ±100 the full control effect; potency means the concentration at half of the fitted maximal effect.

Q: `Cc1cc(Nc2nc(N[C@@H](C)c3ncc(F)cn3)ncc2Cl)n[nH]1` was tested. Which “activity change, negative = viability loss” value did it give?
A: 19.1%

Q: `COC(=O)c1ccc2c(C(=Nc3ccc(N(C)C(=O)CN4CCN(C)CC4)cc3)c3ccccc3)c(O)[nH]c2c1` was tested. Which “activity change, negative = viability loss” value did it give?
A: -10.2%

Q: How did the activity change, negative = viability loss turn out when `Cc1cnc(CNC(=O)c2c(=O)c3ccc(N4CCCN(C)CC4)nc3n3c2sc2ccccc23)cn1` was run?
A: 14.2% [at 10.7 µM]

Q: Which Potency does the source give for `Nc1ccc(-c2ccc3ncc4ccc(=O)n(-c5cccc(C(F)(F)F)c5)c4c3c2)cn1` here?
A: 1.22 µM (active)

Q: How did the Potency turn out when `Cc1nc(N)sc1-c1ccnc(Nc2ccc(N3CCOCC3)cc2)n1` was run?
A: 3.85 µM (active)

Q: With `COc1cc(Nc2c(C#N)cnc3cc(OCCCN4CCN(C)CC4)c(OC)cc23)c(Cl)cc1Cl` as the molecule, how does the Potency read?
A: 24.3 µM (active)

Q: Which Potency does the source give for `CC(=O)OC12COC1CC(O)C1(C)C(=O)C(O)C3=C(C)C(OC(=O)C(O)C(NC(=O)OC(C)(C)C)c4ccccc4)CC(O)(C(OC(=O)c4ccccc4)C21)C3(C)C` (stereo not drawn) here?
A: 0.0432 µM (active)

Q: How did the Potency turn out when `Cn1cc(-c2[nH]c3cc(NC(=O)[C@H](N)C4CCCCC4)cc4c3c2C=NNC4=O)cn1` was run?
A: 10.9 µM (active)

Q: `COc1cc(N2CCC(N3CCN(C)CC3)CC2)ccc1Nc1ncc(Cl)c(Nc2ccccc2S(=O)(=O)C(C)C)n1` was tested. Which Potency did it give?
A: 17.2 µM (active)

Q: With `CNc1nccc(-c2cccnc2Oc2cc(C(=O)Nc3cccc(C(F)(F)F)c3)ccc2C)n1` as the molecule, how does the Potency read?
A: 19.3 µM (active)

Q: With `CC1=C(/C=C/C(C)=C/C=C/C(C)=C/C(=O)Nc2ccc(O)cc2)C(C)(C)CCC1` as the molecule, how does the Potency read?
A: 21.7 µM (active)

Q: Which Potency does the source give for `Nc1ccccc1NC(=O)c1ccc(CNC(=O)OCc2cccnc2)cc1` here?
A: 4.32 µM (active)

Q: `Cc1cnc(Nc2ccc(F)cc2Cl)nc1-c1c[nH]c(C(=O)NC(CO)c2cccc(Cl)c2)c1` (stereo not drawn) was tested. Which “activity change, negative = viability loss” value did it give?
A: -14%

Q: `O=c1[nH]c(=O)n([C@H]2C[C@H](O)[C@@H](CO)O2)cc1C(F)(F)F` was tested. Which “activity change, negative = viability loss” value did it give?
A: -21%

Q: With `CN(C)C(CCOc1cccc2ccccc12)c1ccccc1` (stereo not drawn) as the molecule, how does the “activity change, negative = viability loss” value read?
A: 2.73%

Q: With `NS(=O)(=O)OC[C@@H]1C[C@@H](n2ccc3c(N[C@H]4CCc5ccccc54)ncnc32)C[C@@H]1O` as the molecule, how does the “activity change, negative = viability loss” value read?
A: -26.3%

Q: For `Cn1cnc2c(F)c(Nc3ccc(Br)cc3F)c(C(=O)NOCCO)cc21`, which “activity change, negative = viability loss” value is on record?
A: 5.2%

Q: How did the Potency turn out when `Cc1cnc(Nc2ccc(OCCN3CCCC3)cc2)nc1Nc1cccc(S(=O)(=O)NC(C)(C)C)c1` was run?
A: 17.2 µM (active)

Q: Which Potency does the source give for `C[C@@H](Oc1cc(-c2cnn(C3CCNCC3)c2)cnc1N)c1c(Cl)ccc(F)c1Cl` here?
A: 15.3 µM (active)

Q: With `CN1CCN(Cc2ccc(NC(=O)Nc3ccc(Oc4cc(NC(=O)C5CC5)ncn4)cc3)cc2C(F)(F)F)CC1` as the molecule, how does the Potency read?
A: 19.3 µM (active)

Q: With `CN(C)CC/C=C1\c2ccccc2COc2ccccc21` as the molecule, how does the “activity change, negative = viability loss” value read?
A: -9.39%

Q: For `COc1cc2c(Nc3ccc(NC(=O)c4ccccc4)cc3)ncnc2cc1OCCCN1CCOCC1`, which Potency is on record?
A: 38.5 µM (active)

Q: Which Potency does the source give for `Nc1nc(=S)c2[nH]cnc2[nH]1` here?
A: 9.68 µM (active)

Q: With `COc1cc2c(cc1-c1c(C)noc1C)ncc1[nH]c(=O)n(C(C)c3ccccn3)c12` (stereo not drawn) as the molecule, how does the Potency read?
A: 27.3 µM (active)

Q: With `Cc1cc(Nc2nc(N[C@@H](C)c3ccc(F)cc3)c(C#N)cc2F)n[nH]1` as the molecule, how does the Potency read?
A: 2.73 µM (active)

Q: For `CCC1C(=O)N(C)c2cnc(Nc3ccc(C(=O)NC4CCC(N5CCN(CC6CC6)CC5)CC4)cc3OC)nc2N1C(C)C` (stereo not drawn), which Potency is on record?
A: 0.0611 µM (active)

Q: With `Cc1nc2ccc(CN(C)c3ccc(C(=O)NC(CCC(=O)O)C(=O)O)s3)cc2c(=O)[nH]1` (stereo not drawn) as the molecule, how does the “activity change, negative = viability loss” value read?
A: -20.2%

Q: How did the Potency turn out when `Cc1cnc(Nc2cccc(CN3CCOCC3)c2)nc1Nc1cccc(S(=O)(=O)NC(C)(C)C)c1` was run?
A: 21.7 µM (active)

Q: How did the “activity change, negative = viability loss” value turn out when `CC(C)(C(=O)NCC(F)(F)C(F)(F)F)C(=O)NC1C(=O)Nc2ccccc2-c2ccccc21` (stereo not drawn) was run?
A: 2.12%

Q: Which Potency does the source give for `CCN1CCN(Cc2ccc(-c3cc4c(NC(C)c5ccccc5)ncnc4[nH]3)cc2)CC1` (stereo not drawn) here?
A: 21.7 µM (active)

Q: How did the Potency turn out when `CN1CCN(c2ccc(OC(F)(F)F)c(Nc3ncc4c(n3)-c3c(c(C(N)=O)nn3CCO)CC4)c2)CC1` was run?
A: 0.153 µM (active)

Q: For `COc1ccc2c(c1OC)C(=O)O[C@@H]2[C@H]1c2c(cc3c(c2OC)OCO3)CCN1C`, which Potency is on record?
A: 30.6 µM (active)

Q: `CC(C)C[C@H](NC(=O)[C@H](Cc1ccccc1)NC(=O)c1cnccn1)B(O)O` was tested. Which Potency did it give?
A: 0.0485 µM (active)

Q: `CCc1c2c(nc3ccc(O)cc13)-c1cc3c(c(=O)n1C2)COC(=O)[C@]3(O)CC` was tested. Which Potency did it give?
A: 1.72 µM (active)

Q: `Cc1c2oc3c(C)ccc(C(=O)N[C@@H]4C(=O)N[C@H](C(C)C)C(=O)N5CCC[C@H]5C(=O)N(C)CC(=O)N(C)[C@@H](C(C)C)C(=O)O[C@@H]4C)c3nc-2c(C(=O)N[C@@H]2C(=O)N[C@H](C(C)C)C(=O)N3CCC[C@H]3C(=O)N(C)CC(=O)N(C)[C@@H](C(C)C)C(=O)O[C@@H]2C)c(N)c1=O` (I: T[dV]P[Sar][NMeV] / II: T[dV]P[Sar][NMeV]; ester I:1-I:C, II:1-II:C; linker I:N-II:N via Actinocin(9to1)) was tested. Which Potency did it give?
A: 1.72 µM (active)

Q: Which Potency does the source give for `CCOc1cc2ncc(C#N)c(Nc3ccc(F)c(Cl)c3)c2cc1NC(=O)/C=C/CN(C)C` here?
A: 1.72 µM (active)

Q: For `C1CCC(C(CC2CCCCN2)C2CCCCC2)CC1` (stereo not drawn), which Potency is on record?
A: 24.3 µM (active)

Q: How did the Potency turn out when `CN(C)CCC(CSc1ccccc1)Nc1ccc(S(=O)(=O)NC(=O)c2ccc(N3CCN(Cc4ccccc4-c4ccc(Cl)cc4)CC3)cc2)cc1[N+](=O)[O-]` (stereo not drawn) was run?
A: 8.63 µM (active)
